In the supplement of paper PMC6518042 one finds DuctApe activity index data, which are given here for 25 molecules.

Structures are written as SMILES.

In this assay the test system is Pectobacterium parmentieri SCC3193. The experiment in a line: DuctApe activity index (growth/respiration on compound as sole nutrient source, blank-subtracted) (activity index (0-3)); higher = stronger utilization of the compound, active = 3 or more. Here is the method:
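Biolog Phenotype Microarray plates PM1, PM2A (carbon), PM3 (nitrogen) and PM4 (phosphorus/sulfur) inoculated with P. parmentieri SCC3193 in M9-C minimal salts medium with Biolog dye A, and read in the OmniLog for 46 h. Each well was tested in triplicate and the experiment was run twice. DuctApe computed a blank-subtracted activity index (AV, 0-3) from the mean curves; growth is positive at AV >= 3 and negative at AV <= 2.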

Setting [1] is: nutrient role (plate category): carbon.
The mark [2] stands for this setting: nutrient role (plate category): nitrogen.
The mark [3] stands for this setting: nutrient role (plate category): phosphate & sulphur.

As to `NC(=O)CC[C@H](N)C(=O)O` [L-Glutamine], the DuctApe activity index by setting is: under setting [1], 0 (inactive); under setting [2], 2 (inactive). Regarding `CC(=O)N[C@@H](CCC(=O)O)C(=O)O` [N-Acetyl-L-Glutamic acid], the DuctApe activity index under setting [1] is 0 (inactive) and the DuctApe activity index under setting [2] is 0 (inactive). For `NCCN` [Ethylenediamine], under setting [2], the DuctApe activity index was 0 (inactive). Regarding `NC(=O)C[C@H](N)C(=O)O` [L-Asparagine], the DuctApe activity index reads like this: under setting [1], 3 (active); under setting [2], 2 (inactive). For `CC(C)[C@@H](N)C(=O)O` [D-Valine], the DuctApe activity index under setting [2] is 0 (inactive). `C[C@H](N)C(=O)N[C@@H](CCC(=O)O)C(=O)O`: under setting [2], the DuctApe activity index was 1 (inactive).

Take `CO[C@H]1O[C@H](CO)[C@@H](O)[C@H](O)[C@@H]1O` [a-Methyl-D-Mannoside]: under setting [1], the DuctApe activity index was 0 (inactive). Same read-out and setting: to `OC[C@H]1O[C@H](O[C@H]2[C@H](O)[C@@H](O)[C@@H](O[C@H]3[C@H](O)[C@@H](O)[C@@H](O)O[C@@H]3CO)O[C@@H]2CO)[C@H](O)[C@@H](O)[C@@H]1O` [Maltotriose] belongs 3 (active); to `OCC1OC(OC2C(CO)OC(O)C(O)C2O)C(O)C(O)C1O` [D-Cellobiose], 3 (active).

On to `NC(Cc1ccc(OP(=O)(O)O)cc1)C(=O)O` (stereo in doubt) [O-Phospho-D-Tyrosine], for which the DuctApe activity index under setting [3] is 2 (inactive).

As for `N[C@@H](Cc1c[nH]c2ccccc12)C(=O)O` [L-Tryptophan], the DuctApe activity index under setting [2] is 1 (inactive). Regarding `N[C@@H](Cc1ccccc1)C(=O)O` [L-Phenylalanine], the DuctApe activity index reads like this: under setting [1], 0 (inactive); under setting [2], 0 (inactive). For `N=C(N)NCCC[C@H](N)C(=O)O` [L-Arginine], the DuctApe activity index under setting [1] is 0 (inactive) and the DuctApe activity index under setting [2] is 0 (inactive). For the molecule `NCCCCCC(=O)O` [e-Amino-N-Caproic acid], the DuctApe activity index under setting [2] was 0 (inactive). Take `C[C@H](N)C(=O)NCC(=O)O`: the DuctApe activity index under setting [1] was 0 (inactive) and the DuctApe activity index under setting [2] is 0 (inactive). With `N[C@H]1C(O)O[C@H](CO)[C@@H](O)[C@@H]1O` (stereo partly drawn) [D-Glucosamine], the DuctApe activity index is 3 (active) under setting [1] and 3 (active) under setting [2]. Turning to `NC(=O)NC1NC(=O)NC1=O` (configuration not stated) [Allantoin], under setting [2], the DuctApe activity index was 0 (inactive). Regarding `Nc1nc2c(ncn2[C@@H]2O[C@H](COP(=O)(O)O)[C@@H](O)[C@H]2O)c(=O)[nH]1` [Guanosine 5`-Monophosphate], under setting [3], the DuctApe activity index was 1 (inactive). The same measure, in the same setting: as for `CS(=O)(=O)O` [Methane Sulfonic acid], the figure is 0 (inactive). In the case of `NCCCCN` [Putrescine], the DuctApe activity index was 0 (inactive) under setting [1] and 0 (inactive) under setting [2].

For the molecule `CC(C)[C@H](N)C(=O)O` [L-Valine], the DuctApe activity index is 0 (inactive) under setting [1] and 0 (inactive) under setting [2]. On to `CSCC[C@H](NC(=O)CN)C(=O)O`, for which the DuctApe activity index was 0 (inactive) under setting [2] and 1 (inactive) under setting [3].

As for `OCC(O)C(O)C(O)CO` (configuration not stated) [Adonitol], the DuctApe activity index under setting [1] was 1 (inactive).

For `CC[C@H](C)[C@H](N)C(=O)O` [L-Isoleucine], the DuctApe activity index under setting [1] is 0 (inactive) and the DuctApe activity index under setting [2] is 0 (inactive). In the case of `N[C@@H](CC(=O)O)C(=O)O` [L-Aspartic acid], the DuctApe activity index runs as follows: under setting [1], 3 (active); under setting [2], 0 (inactive).
